# Shown are actives, neighbours in structure and some others; about 14% of the full set was active somewhere.
# Lassa entry inh: qHTS for Inhibitors of binding or entry into cells for Lassa Virus; Lassa virus pseudotype entry inhibition, cell reporter; actives 1.2% (n = 300,000); AID 540256, 2011; Potency, µM (series often up to 37.9 µM), actives largely listed as inhibitors; calls by dose curve; tested in HEK293 cells; further: nearly all actives have a fitted effect of over 50% in size
# HCV inh: qHTS Assay for Inhibitors of Hepatitis C Virus (HCV); actives 3.4% (n = 340,000); Huh7.5.1 HCVcc-Cre infection, luciferase reporter, 44 h; Potency, µM (doses to about 41.8 µM), hits mostly inhibitors
#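 Antiviral activity was scored by luciferase reporter output from cells infected with HCVcc-Cre (~0.5 moi) in presence of compound, 44 h infection period, cells seeded 1,000/well 4 h prior.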
# Pf growth 96h: Primary qHTS for delayed death inhibitors of the malarial parasite plastid, 96 hour incubation. P. falciparum luciferase reporter growth, 96 h. Potency, µM (titrated, usually from 28.7 µM), actives largely listed as inhibitors. actives 6.9% (n = 320,000)
#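 Parasite growth measured via integrated firefly luciferase reporter in P. falciparum. Infected erythrocytes at 2% hematocrit, 0.05% parasitemia final were treated 96 hours at 37 C under 5% CO2, and luminescence was read.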
# MARV entry inh: qHTS for inhibitors of binding or entry into cells for Marburg Virus | Marburg virus pseudotyped entry inhibition, cell reporter | actives 1.8% (n = 300,000) | Potency, µM (series often up to 37.8 µM), most hits filed as inhibitors; calls by dose curve; tested in HEK293 cells
# HCMV antiviral: qHTS Assay for inhibitors of the human cytomegalovirus (HCMV). activity change, negative = inhibition, % at 57.5 µM. actives 4.5% (n = 410,000). HFF cells, HCMV-luciferase reporter, 72 h; hits give low values. AID 1259415, 2018; in the data active means activity change below about -60%; inconclusive means no clear call, values can overlap the other calls; inactive means above about -39%
#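 Two compound doses tested in HFFs infected with HCMV-luciferase, MOI 1 PFU/cell, 72 h at 37C. Lysate luminescence read with OneGlo; data normalized against buffer-only and 10uM Salinomycin inhibitor controls.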
# Pf growth 48h: Primary qHTS for delayed death inhibitors of the malarial parasite plastid, 48 hour incubation. actives 5.9% (n = 310,000). Potency, µM (top dose mostly 28.7 µM), hits mostly inhibitors. P. falciparum luciferase growth in erythrocytes, 48 h. AID 504832, 2011
#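 Erythrocytes infected with P. falciparum carrying an integrated firefly luciferase reporter (2% hematocrit, 0.1% parasitemia final) were exposed to compounds in RPMI 1640 with 0.5% Albumax at 37 C, 5% CO2. Growth inhibition was scored as reduced luminescence.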
# Numbers stand for hits; - = inactive; ? = inconclusive; . = not tested or not shown. Unless noted, the call rests on the fitted dose curve; in most records, active means well fitted inhibition curve with a large enough effect; inconclusive means small, poorly fitted or top-dose-only effect, or another doubt; inactive means no such curve, though single readings can be large or run the other way.
SMILES,Lassa entry inh,HCV inh,Pf growth 96h,MARV entry inh,HCMV antiviral,Pf growth 48h
CC(=O)C(N=Nc1ccccc1)(Sc1nnc(-c2ccccc2)n1-c1ccccc1)C(=O)Nc1ccccc1 (centres undefined),-,-,12µM,?,-,13µM
O=C(CCc1ccccc1O)N/N=C/c1ccc(Sc2cccc3cccnc23)o1,-,?,3.7µM,?,-,.
Cc1ccc2[nH]c3c(=O)n(CC(=O)N(C)c4cc(Cl)ccc4C)ncc3c2c1,-,.,.,.,-,.
CCOc1ccc(N2C(=O)CC(SC(=NC)Nc3ccc(F)cc3)C2=O)cc1 (centres undefined),-,-,9.3µM,-,-,?
CC(C(=O)NCc1cccc(Br)c1)n1ncn2cccc2c1=O (centres undefined),?,.,.,?,-,.
COCCN(CC(=O)Nc1cccc(S(=O)(=O)N2CCCC2)c1)Cc1nc2ccccc2c(=O)[nH]1,-,?,?,-,-,10µM
O=C(NCc1ccccn1)[C@@H]1C[C@H]1[C@@H](NP(=O)(c1ccccc1)c1ccccc1)c1ccccc1,6.5µM,-,?,-,-,-
NCc1ccccc1,.,-,-,.,-,-
CC(C)(C)c1ccc(S(=O)(=O)N2CC3CC(C2)c2cccc(=O)n2C3)cc1 (centres undefined),-,-,-,-,-,-
Cc1cc(C(=O)Cn2nc(C(=O)O)c3ccccc3c2=O)c(C)n1CCc1ccc(F)cc1,?,-,-,5.6µM,-,-
O=C(CCCCCn1c(=S)[nH]c2ccc(N3CCOCC3)cc2c1=O)NCc1cccc(Cl)c1,-,?,-,?,-71,-
CN(C)c1ccccc1C(=O)N1CCCC(Nc2ccc(F)cc2)C1 (centres undefined),.,-,13µM,.,?,-
Cc1ccccc1N=C(NOCc1ccccc1)c1nonc1N,-,-,?,-,-,?
O=C(O)c1ccc(CSc2nnc(COc3ccc(Cl)cc3Cl)o2)cc1,.,-,2.6µM,.,-,.
CCOCCCn1c(=N)c(C(=O)NCCN2CCOCC2)cc2c(=O)n3cccc(C)c3nc21,-,-,1.5µM,?,-,-
COc1ccc(C(=O)Nc2nc3ccccc3[nH]2)cc1OC,-,-,-,-,-,-
COc1ccc(-n2nnnc2C(c2cccc(OC)c2OC)N2CCC(n3c(=O)[nH]c4ccccc43)CC2)cc1 (centres undefined),.,.,.,.,-,.
COC(=O)C1C(O)C(C)C(O)C(C)(O)/C=C\C=C(/C)C(=O)Nc2c(C)c(OC(C)=O)c3c(c2O)C(=O)C(C)=C2OCOC(=C23)/C(C)=C/C(C)(O)C(O)C(C)C1O (centres undefined),-,-,?,-,-,2.94µM
O=C(c1ccc(S(=O)(=O)N2CCCC2)cc1)N1CCN(c2cccc(Cl)c2)CC1,?,.,?,?,-,?
COc1ccc(C(=O)c2ccccc2O)c(O)c1,.,-,?,.,-,4.1µM
O=S(=O)(c1cccc(Cl)c1)N1CCCC1,-,-,-,-,-107,-
CCOC(=O)c1c(NC(=O)c2ccc(OCC)c(Br)c2)sc2c1CCCC2,-,.,.,.,-,.
Cc1ccc(-c2csc(NC(=O)C3CCN(S(=O)(=O)c4cccs4)CC3)n2)cc1,?,10µM,12µM,?,-79,?
Cc1cc2nn(-c3ccccc3)nc2cc1NC(=O)COc1ccc(Cl)cc1,-,.,.,.,-,.
CCCc1nnc(NC(=O)Cc2coc3ccc(C)cc23)s1,-,.,.,?,-,.
CC(C1CC2CCC1C2)N1CC(O)=C(c2nc3ccccc3[nH]2)C1=N (centres undefined),-,?,3.3µM,?,-,?

# From PubChem BioAssay
